Reference: PubChem BioAssay AID1159580 (chemical genetic matrix, 2015)
Where “and” joins values, the source holds several entries; their conditions need not be identical. Equal entries are not always repeated. Hit rate of the full screen: of about 5,500 compounds, about 2,000 (36%) were called active. About 18% were inconclusive and are not listed. Rule as the data show it: active = normalized growth mostly below about 0.91 (no sharp cut-off); inconclusive = no clear call, values can overlap the other calls; inactive = mostly above about 0.92. The list shows a part of the results.

Experiment: chemical genetic growth profiling, strain panel (AID 1159580);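 also: tested at 20 µM; growth read once vehicle control cultures reached saturation at 30 °C; 1 = growth at the plate median or of vehicle wells; lower values mean less growth of the strain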
Details: S. cerevisiae deletion strains, growth OD

Measured: normalized growth

CC1(C)S[C@@H]2[C@H](NC(=O)[C@H](N)c3ccccc3)C(=O)N2[C@H]1C(=O)O
inactive: locus YAL021C, strain ccr4, stronger effect = lower value 0.98 | locus YAL026C, strain drs2, stronger effect = lower value 0.971 | locus YAL030W, strain snc1, stronger effect = lower value 0.987 | locus YBL061C, strain skt5, stronger effect = lower value 0.973 | locus YBR009C, strain hhf1, stronger effect = lower value 1 | locus YBR021W, strain FUR4, stronger effect = lower value 1.01 | locus YBR023C, strain chs3, stronger effect = lower value 0.967 | locus YBR171W, strain sec66, stronger effect = lower value 0.977 | locus YBR229C, strain ROT2, stronger effect = lower value 1.01 | locus YBR231C, strain swc5, stronger effect = lower value 0.999 | locus YBR279W, strain paf1, stronger effect = lower value 0.954 | locus YCL011C, strain gbp2, stronger effect = lower value 0.95 | locus YCL016C, strain dcc1, stronger effect = lower value 0.942 | locus YCL029C, strain bik1, stronger effect = lower value 0.998 | locus YCL061C, strain MRC1, stronger effect = lower value 0.973 | locus YCL069W, strain vba3, stronger effect = lower value 0.98 | locus YCR088W, strain abp1, stronger effect = lower value 0.975 | locus YDL005C, strain med2, stronger effect = lower value 0.979 | locus YDL035C, strain GPR1, stronger effect = lower value 1.02 | locus YDL040C, strain nat1, stronger effect = lower value 0.971 | locus YDL074C, strain BRE1, stronger effect = lower value 1.01 | locus YDL101C, strain DUN1, stronger effect = lower value 1.01 | locus YDL134C, strain PPH21, stronger effect = lower value 1.01 | locus YDL185W, strain tfp1, stronger effect = lower value 1 | locus YDL192W, strain arf1, stronger effect = lower value 1.03 | locus YDR001C, strain nth1, stronger effect = lower value 0.971 | locus YDR069C, strain doa4, stronger effect = lower value 0.965 | locus YDR101C, strain arx1, stronger effect = lower value 1.01 | locus YDR137W, strain rgp1, stronger effect = lower value 0.945 | locus YDR150W, strain NUM1, stronger effect = lower value 1.02 | locus YDR159W, strain sac3, stronger effect = lower value 0.981 | locus YDR162C, strain NBP2, stronger effect = lower value 1.03 | locus YDR195W, strain ref2 0.961 | locus YDR297W, strain sur2, stronger effect = lower value 0.976 | locus YDR318W, strain mcm21, stronger effect = lower value 1.01 | locus YDR334W, strain swr1, stronger effect = lower value 0.961 | locus YDR335W, strain msn5, stronger effect = lower value 0.948 | locus YDR388W, stronger effect = lower value 1 | locus YDR392W, strain spt3, stronger effect = lower value 0.888 | locus YDR502C, strain sam2, stronger effect = lower value 1.01 | locus YEL003W, strain gim4, stronger effect = lower value 0.98 | locus YEL037C, strain rad23, stronger effect = lower value 0.979 | locus YEL061C, strain CIN8 (second series), stronger effect = lower value 0.97 | locus YEL061C, strain CIN8, stronger effect = lower value 1.01 | locus YER015W, strain faa2, stronger effect = lower value 0.961 | locus YER016W, strain bim1, stronger effect = lower value 0.955 | locus YER110C, stronger effect = lower value 0.991 | locus YER111C, strain swi4, stronger effect = lower value 0.96 | locus YER155C, strain BEM2 (second series), stronger effect = lower value 1.03 | locus YER155C, strain BEM2, stronger effect = lower value 1 | locus YER167W, strain BCK2, stronger effect = lower value 1.01 | locus YFR010W, strain ubp6, stronger effect = lower value 0.996 | locus YGL078C, strain dbp3, stronger effect = lower value 0.999 | locus YGL086W, strain mad1, stronger effect = lower value 1 | locus YGL167C, strain pmr1, stronger effect = lower value 0.987 | locus YGL173C, strain kem1, stronger effect = lower value 0.984 | locus YGL227W, strain vid30, stronger effect = lower value 0.974 | locus YGL240W, strain doc1, stronger effect = lower value 0.991 | locus YGL248W, strain PDE1, stronger effect = lower value 1.02 | locus YGL253W, strain hxk2, stronger effect = lower value 0.944 | locus YGR135W, strain pre9, stronger effect = lower value 1.01 | locus YGR229C, strain SMI1, stronger effect = lower value 1.03 | locus YGR252W, strain gcn5, stronger effect = lower value 1.03 | locus YHR013C, strain ard1, stronger effect = lower value 0.938 | locus YHR027C, strain rpn1, stronger effect = lower value 0.97 | locus YHR030C, strain SLT2, stronger effect = lower value 1.01 and 1.03 | locus YHR079C, strain IRE1 (second series), stronger effect = lower value 1 | locus YHR079C, strain IRE1, stronger effect = lower value 1.03 | locus YHR094C, strain hxt1, stronger effect = lower value 0.994 | locus YHR129C, strain ARP1, stronger effect = lower value 1.01 | locus YHR142W, strain chs7, stronger effect = lower value 0.924 | locus YHR200W, strain rpn10, stronger effect = lower value 1 | locus YIL066C, strain RNR3, stronger effect = lower value 1.03 | locus YIL073C, strain SPO22, stronger effect = lower value 1.04 | locus YIL125W, strain kgd1, stronger effect = lower value 1 | locus YIR030C, strain dcg1, stronger effect = lower value 1.01 | locus YJL092W, strain hpr5, stronger effect = lower value 0.973 | locus YJL095W, strain BCK1 (second series), stronger effect = lower value 0.989 | locus YJL095W, strain BCK1, stronger effect = lower value 1.01 and 1.04 | locus YJL115W, strain asf1, stronger effect = lower value 0.94 | locus YJL129C, strain trk1, stronger effect = lower value 0.913 | locus YJL134W, strain LCB3, stronger effect = lower value 1.01 | locus YJL154C, strain vps35, stronger effect = lower value 0.97 | locus YJL164C, strain tpk1, stronger effect = lower value 0.977 | locus YJL166W, strain qcr8, stronger effect = lower value 0.998 | locus YJL168C, strain set2, stronger effect = lower value 1 | locus YJL187C, strain SWE1 (second series), stronger effect = lower value 1 | locus YJL187C, strain SWE1, stronger effect = lower value 0.988
